HCV inh: qHTS Assay for Inhibitors of Hepatitis C Virus (HCV). 340,000 tested, 3.4% active. Potency, µM (top dose mostly 41.8 µM), without a hit: at the top dose activity change, negative = inhibition, hits mostly inhibitors. Huh7.5.1 HCVcc-Cre infection, luciferase reporter, 44 h; active = well fitted inhibition curve with a large enough effect; inconclusive = small, poorly fitted or top-dose-only effect, or another doubt; inactive = no such curve, though single readings can be large or run the other way; also: potency is read from the fitted curve at half-maximal effect; % is scaled to controls: 0 for no effect and ±100 for the full control effect
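Cells (1,000/well) were plated 4 h before compound, then infected with HCVcc-Cre virus (~0.5 moi). After 44 h further culture, infection was read as luciferase luminescence following a 15 min substrate incubation at room temperature.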
SARS PLpro yeast-1: qHTS of Yeast-based Assay for SARS-CoV PLP; S. cerevisiae expressing SARS-CoV PLpro, growth rescue; AID 485353, 2010; Potency, µM (top dose mostly 32.9 µM), for inactives: top-dose activity, positive = growth rescue, actives largely listed as activators; 330,000 tested, 0.19% active; calls by dose curve; also: potency is read from the fitted curve at half-maximal effect; 0% is about no effect; nearly all actives have a fitted effect of over 55% in size
LASV entry inh: qHTS for Inhibitors of binding or entry into cells for Lassa Virus. Lassa virus pseudotype entry inhibition, cell reporter. Potency, µM (top dose mostly 37.9 µM), inactives show at the highest dose activity change, negative = inhibition, most hits filed as inhibitors. 300,000 tested, 1.2% active. AID 540256, 2011; calls by dose curve; tested in HEK293 cells; also: potency is read from the fitted curve at half-maximal effect; % is scaled to controls: 0 for no effect and ±100 for the full control effect; nearly all actives have a fitted effect of over 50% in size
MARV entry inh: qHTS for inhibitors of binding or entry into cells for Marburg Virus. Potency, µM (highest dose often 37.8 µM), without a hit: top-dose activity change, negative = inhibition, hits mostly inhibitors. 300,000 tested, 1.8% active. AID 540276, 2011. Marburg virus pseudotyped entry inhibition, cell reporter; calls by dose curve; tested in HEK293 cells; also: potency is read from the fitted curve at half-maximal effect; % is scaled to controls: 0 for no effect and ±100 for the full control effect
FMDV inh: High Throughput Screening for Foot and Mouth Disease Virus Antivirals. FMDV antiviral cell-based qHTS. Potency, µM (top dose mostly 57.9 µM), for inactives: at the top dose activity change, negative = inhibition, actives largely listed as inhibitors. 410,000 tested, 1.2% active; calls by dose curve; tested in HEK293T cells; also: read-out not given here; potency is read from the fitted curve at half-maximal effect; % is scaled to controls: 0 for no effect and ±100 for the full control effect; nearly all actives have a fitted effect of over 45% in size
HCMV inh: qHTS Assay for inhibitors of the human cytomegalovirus (HCMV); activity change, negative = inhibition, % at 57.5 µM; HFF cells, HCMV-luciferase reporter, 72 h; active compounds read low; 410,000 tested, 4.5% active; in the data active = activity change below about -60%; inconclusive = no clear call, values can overlap the other calls; inactive = above about -39%; also: % is scaled to controls: 0 for no effect and ±100 for the full control effect
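After 16 h attachment at 37C, HFF cells received test compound and HCMV-luciferase (1 PFU/cell); reporter luminescence read 72 h later, data normalized against buffer-only and known inhibitor Salinomycin.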
SARS PLpro yeast-2: qHTS of Yeast-based Assay for SARS-CoV PLP: Hit Validation | shares compounds with SARS PLpro yeast-1 | yeast expressing SARS-CoV PLpro, growth phenotype rescue | calls only | 1,000 tested, 19% active | AID 652038, 2013; call rule not given here
Active calls of the source: *; i = inactive; ? = inconclusive; / = no result shown; + = active, no number; [ ] = another dose, or the depositor's remark. Sampled rows, rich in hits. Any-hit rate of the full collection: about 8%.

SMILES | HCV inh | SARS PLpro yeast-1 | LASV entry inh | MARV entry inh | FMDV inh | HCMV inh | SARS PLpro yeast-2
CCOC(=O)N/N=C1\C[C@@H](O)[C@@H](O)[C@@H]2[C@@H]3C(=O)N(c4ccc(F)cc4F)C(=O)[C@@H]3CC[C@@H]12 | / | / | / | -21%[14.2 µM] | / | / | /
CC(C)Nc1nc(NC(C)C)nc(OCCOC(=O)c2ccccc2)n1 | ? | ? | -18% | -7% | 13% | -2 | i
CCN(Cc1ccccc1)C(=O)Cn1c(=O)n(-c2ccc(C)c(C)c2)c(=O)c2c(C)c(C)sc21 | / | / | -18%[46.1 µM] | -30%[46.1 µM] | -15% | -20 | /
O=C(N/N=C/c1c(O)n(CCc2ccccc2)c(=O)[nH]c1=O)c1ccccc1O | ? | 2.2µM* | / | -2% | 3% | 40 | ?
Cc1[nH]c(=S)sc1Cc1ccc(F)cc1 | 12% | 10µM* | 4% | -1% | -9% | -21 | i
CCOC(=O)c1ccc(NC2=CC(c3ccc(O)c(OCC)c3)N(c3ccc(C(=O)OCC)cc3)C2=O)cc1 (centres undefined) | / | / | 10%[46.1 µM] | -7%[46.1 µM] | -13% | 19 | /
COc1cccc(NC(=O)Cn2c(=O)n(CCc3ccccc3)c(=O)c3c4c(sc32)CN(C(C)=O)CC4)c1 | / | / | / | -16%[46.1 µM] | -5% | -16 | /
C[C@H](CO)N1C[C@H](C)[C@@H](CN(C)C(=O)Nc2ccccc2)Oc2c(NC(=O)NC3CCCCC3)cccc2C1=O | 1% | ? | / | / | 46% | -18 | i
CC1(C)CN(c2ccccc2)C(=O)[C@@H]1CC(=O)Nc1ccccc1 | / | / | 7%[46.1 µM] | / | / | / | /
O=C(COC(=O)c1ccc(Cl)cc1)NCC1CCCCC1 | 11% | -26% | 7% | -1% | -5% | -20 | /
Cc1nc(-c2cccc(NC(=O)c3cccs3)c2)cs1 | ? | -41% | 4% | 13%[46.1 µM] | -4% | 19 | /
Cn1cc(CN2CCCC(C(=O)c3ccc(-c4ccccc4)c(F)c3)C2)cn1 (centres undefined) | ? | -1% | -21% | ? | -25% | -13 | /
Cc1ccc(NC(=S)/N=C(\N)Nc2nc(C)c3ccccc3n2)cc1C | 11µM* | 10µM* | -24% | ? | -25% | -35 | +
COc1ccc2c(c1)OC[C@H]1[C@H]2N2C(=O)CN(Cc3ccc(C)cc3)C(=O)[C@@]2(C)[C@H]1c1ccccc1 | 11µM* | 11µM* | / | / | -14% | -12 | i
O=C(Cn1nc(Cc2ccncc2)c2ccccc2c1=O)Nc1cccnc1Cl | 9% | 2% | / | / | -11% | -6 | /
O=C(Nc1cc(F)ccc1F)c1ccc2c(c1)nnn2C1CCCC1 | / | / | -2%[46.1 µM] | / | 44% | 36 | /
S=C(NC1CCCCC1)N1CCn2cccc2C1c1ccncc1 (centres undefined) | 11% | 0% | 6% | 4%[46.1 µM] | -15% | -14 | /
COc1cccc(C2CC(=O)Nc3cc4c(cc32)OCCO4)c1OC(C)C (centres undefined) | -14% | 5% | / | / | ? | -11 | /
CCNC(=S)N/N=C(\C)c1ccc(Cl)s1 | ? | ? | -13% | -26% | -15% | ? | +
CN(C(=O)c1ccccc1-c1ncc[nH]1)C1CCCN(Cc2ccccc2F)C1 (centres undefined) | 0% | 16µM* | / | / | -4% | 0 | i
Cc1ccc(COc2ccc(/C=N/NC(=O)c3nnn(-c4nonc4N)c3COc3ccc(F)cc3)cc2)cc1 | -4% | 0% | / | / | 13% | -3 | /
COc1cc(C(=O)N2CCN(CC(O)COc3ccccc3)CC2)cc(OC)c1OC (centres undefined) | 14% | / | 2% | 10% | 12% | 40 | /
CC(C)(C)c1nnc(N/N=C/c2cc(Br)ccc2O)n(N)c1=O | ? | / | ? | ? | 22µM* | -101* | i
COc1ccc(CNC(=O)CCCN2C(=O)CCn3nc(-c4cn(C)c5ccccc45)cc32)cc1 | / | / | 6%[46.1 µM] | / | -4% | 1 | /
Nc1nonc1-c1nc2ccccc2n1Cc1c(Cl)cccc1Cl | / | / | 0%[46.1 µM] | / | 0% | 29 | /
O=C(NC1CCCCC1)C(c1ccco1)N(Cc1cccnc1)C(=O)C1COc2ccccc2O1 (centres undefined) | 21% | ? | ? | ? | / | -6 | i

From PubChem BioAssay
